Bioassay records from PubChem BioAssay.
L major viab = inhibitors of Leishmania major promastigote growth; Leishmania major promastigotes, resazurin fluorescence viability; inhibition, % at 10 µM; 9% of 200,000 active; in the data active means inhibition above about 50%;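 further: promastigotes grown with compound for 44 hours at 28 °C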
RAM network inh = yeast RAM network inhibition; S. cerevisiae dse1pr::URA3 reporter, 5-FOA growth OD615, 2 d; analog-sensitive cbk1-as2 kinase mutant strain; inhibition, % at 50 µM; 1.8% of 190,000 active;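 active means inhibition above a set limit, 3 SD over mean compound inhibition, cut at about 8.4% in these data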;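 further: 0% = DMSO-only wells with no growth and 100% = 10 µM 1-NA-PP1 full growth; inhibition rescues growth on 5-FOA so higher OD means more RAM inhibition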
CHOP inh = CHOP inhibition in unfolded protein response | 3.8% of 220,000 active | inhibition, % at 10 µM | AID 2732 | CHO-K1 CHOP-promoter luciferase, tunicamycin-induced, 15-18 h;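 active means compounds that reduced the stress-induced luciferase reporter signal by more than about 70% of percent inhibition, limit read from the data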;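 further: 0% = tunicamycin plus vehicle and 100% = wells without tunicamycin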
WT yeast gro inh = growth inhibition of WT yeast, mitochondrial fusion screen; mitochondrial fusion phenotypic screen, WT strain; inhibition, % at 10 µM; 2.1% of 190,000 active; AID 1362; in the data active means inhibition above about 58%; tested in S. cerevisiae
The depositor's hits bear a star; · = not tested or not shown. The list is not random: actives were taken first. Their share in the collection is about 13%.

SMILES	L major viab	RAM network inh	CHOP inh	WT yeast gro inh
CCOC(=O)N1CCN(C(=O)CSc2ccc3nnc(CCNC(=O)c4ccccc4)n3n2)CC1	4	1	-9	-8
CCOC(=O)N1CCN(C(=O)CS(=O)(=O)c2cn(Cc3ccc(F)cc3)c3ccccc23)CC1	·	·	12	·
CCOc1ccc(/C=N/NC(=O)Cc2csc(Nc3cccc(C(F)(F)F)c3)n2)c(OCC)c1	16	0	21	15
CCc1nnc(NC(=O)C2CC(=O)N(Cc3ccccc3)C2)s1 (stereo unspecified)	-12	2	-4	-10
CCCOc1ccc(CSC2=NCCN2)cc1[N+](=O)[O-]	57*	2	1	5
Cc1cc(C(=O)CN2CCCC(C)C2)c(C)n1-c1ccc(F)cc1 (stereo unspecified)	73*	0	24	-13
CCN(CC)C(=S)SCC(=O)Nc1ncc2c(n1)CCCC2=O	·	·	-5	·
Cc1ccccc1OCCC(=O)Nc1ccc(F)c(Cl)c1	68*	2	69	24
NNc1nc2c(F)cc(F)cc2s1	95*	0	11	41
CCn1c(=O)c2cc(C(=O)NCc3cccs3)sc2c2ccccc21	-8	9.9*	-5	12
COc1ccc([N+](=O)[O-])cc1N(CC(=O)N(C)C)S(C)(=O)=O	-1	3	13	-5
COCCN(C(=O)CCl)C(C(=O)NC1CCCCC1)c1ccccc1C (stereo unspecified)	99*	2	-56	14
Cc1cccc(-n2c(C)cc(/C=N/n3cnnc3)c2C)c1	15	-1	-6	2
O=C(Nc1nc2ccccc2s1)c1cc(-c2ccccc2)nn1-c1ccccc1	93*	4	54	30
CCOC(=O)N1CCN(CCC(=O)Nc2cc(OC)cc(OC)c2)CC1	52*	2	8	8
CC(C)(C)c1ccccc1NC(=S)NCc1ccccc1	16	-1	-9	63*
Cc1cc(C)c2nc(/N=C(\N)NC(=O)Nc3ccccc3)nc(C)c2c1	100*	1	14	58*
CN(C1CCCCC1)S(=O)(=O)c1ccc2[nH]c(=O)oc2c1	·	·	3	·
O=C(c1cnsn1)N1CCC(CO)(Cc2cccc(F)c2)CC1	-4	1	25	11
Cc1ccc(NC(=O)CN2C(=O)C3C4C=CC(C4)C3C2=O)cc1S(=O)(=O)N(C)C (stereo unspecified)	37	0	11	-10
N#C/C(=C\c1ccc(C(=O)O)cc1)c1ccccn1	15	2	-19	16
CCN1CCc2c(sc(NC(=O)c3ccc(S(=O)(=O)N4CCOCC4)cc3)c2C(=O)OC)C1	76*	0	20	10
Nc1ccc2nc(SCc3cccc(F)c3)sc2c1	0	0	18	7
Cc1c(-c2cc(C(=O)O)on2)cnn1C	-9	2	5	-4
COc1cc(CN2CCC(C(=O)N3CCCC(C)C3)CC2)cc(Br)c1O (stereo unspecified)	76*	0	-30	-1
SMILES	L major viab	RAM network inh	CHOP inh	WT yeast gro inh
COCc1nnc(NC(=O)c2ccc(S(=O)(=O)N3CCCCCC3)cc2)o1	-6	2	7	24
CCCCCC(=O)Nc1cc(N(C)C)nc2ccccc12	27	-1	·	64*
CCCCNC(=O)C1c2ccccc2Oc2ccccc21	-4	2	8	5
COc1ccc2nc(NC(=O)CSc3nc4ccccc4o3)sc2c1	-4	4	72*	-1
COc1ccc(CCN(C)C(=O)C2CCN(Cc3ccccc3)CC2)cc1OC	-5	0	1	-1
CCc1ccccc1NC1c2ccccc2C(=O)N1Cc1ccco1 (stereo unspecified)	6	-1	75*	-3
CCCc1cc(=O)[nH]c(Nc2ccc(Cl)cc2)n1	17	2	11	9
CSc1cccc(NC(=S)N2CCC(N(C)C3CCCCC3)CC2)c1	88*	-1	-24	-5
Cc1noc(C)c1COc1ccc(C(=O)NCCc2ccccn2)cc1	6	1	25	-19
S=C(NCc1ccco1)N1CCN(C/C=C/c2ccccc2)CC1	77*	2	-6	8
CCc1nnc(N2C(=O)c3ccccc3C2(O)c2ccccc2)s1 (stereo unspecified)	·	·	8	·
O=C(O)CCCCn1c(SCC(=O)Nc2ccccc2C(F)(F)F)nc2ccsc2c1=O	-6	8.7*	-1	3
CC(=O)N1N=C(c2ccc(C)cc2)OC1c1ccc(C)cc1 (stereo unspecified)	-7	3	75*	18
O=C(CN(C(=O)c1csnn1)c1cccc2c1CCCC2)NC1CCCC1	5	1	24	-22
COc1cccc(C2=CC(c3cc(OC)ccc3OC)n3nnnc3N2)c1 (stereo unspecified)	92*	1	·	22
CCOC(=O)CSC1=NN2CCS(=O)(=O)N=C2S1	-11	1	2	8
CCC/C=N/NC(=O)c1[nH]c2c([N+](=O)[O-])cccc2c1C	-8	1	28	-3
COc1ccc(N(C(=O)c2ccn[nH]2)C(C(=O)NC(C)(C)C)c2ccc(F)cc2)cc1 (stereo unspecified)	81*	1	-15	-26
O=C(NCCCN1CCc2ccccc2C1)C1CCN(S(=O)(=O)N2CCC3(CC2)OCCO3)CC1	-4	2	4	9
Cc1nc(CS(=O)(=O)c2ccc(Cl)cc2)sc1C(=O)O	·	·	-6	·
Cc1ccccc1OCc1nc2c3c(ncn2n1)-c1ccccc1CC31CCCC1	4	11*	14	16
N#C/C(=C\c1ccco1)C(=O)NCC1CCCO1 (stereo unspecified)	27	0	42	2
CC(=O)Nc1ccc(C(C#N)c2ccccc2)cc1 (stereo unspecified)	-5	2	-10	-1
CCc1[nH]nc(C(=O)N2CCCC(CCC(=O)N3CCN(c4ccccn4)CC3)C2)c1C (stereo unspecified)	-6	-1	-2	-8
COC(=O)c1c(NC(=O)CC2SC(N)=NC2=O)sc2c1CCC(C(C)(C)C)C2 (stereo unspecified)	7	3	48	-10
SMILES	L major viab	RAM network inh	CHOP inh	WT yeast gro inh
CCOC(=O)c1cc(-c2ccccc2)sc1NC(=O)C(C)Sc1nnnn1C (stereo unspecified)	-4	5	40	23
CCCCN(C)CCCNC(=O)/C=C1\Sc2ccccc2NC1=O	29	3	1	-4
CCCCOc1ccc(C(=O)CCN2CCOCC2)cc1	76*	1	-78	25
COc1ccc(NC(=O)C2CCCC2)cn1	0	3	18	-16
Cc1ccc2c(c1)C(c1ccncc1)=NNC(c1ccc(F)cc1)=N2	14	5	2	-4
O=C(C1=NNCC1c1ccccc1)C1CO1 (stereo unspecified)	-2	0	-34	1
COc1cc(CN(C)CCc2ccccc2)ccc1OCc1ccccc1	96*	0	16	-4
COC(=O)C1=C(C)N(c2ccc(Cl)cc2)/C(=C/c2ccc(O)cc2)C1=O	84*	4	-8	-8
O=C(c1ccccc1)N1N=C(c2ccccc2)CC1c1ccccc1O (stereo unspecified)	40	6	11	67*
O=C1c2ccccc2C(=O)N1CCCCN(C(=O)c1ccc([N+](=O)[O-])cc1)c1ccc(Cl)cc1	43	5	20	23
CC(=O)c1c(C(C)=O)c(C)n(-c2ccc(C)c(NC(=O)c3ccccc3Cl)c2)c1C	53*	2	24	-11
